Here are results for ten compounds from PubChem BioAssay (NCI).

About 79,000 compounds went through this panel and 15% of them were active in at least one assay; those are over-represented in the sample as a whole. A number with no mark means an inactive call. Activity calls are given as the source filed them. Cut-off read from the data, not from the text of the source: active = growth inhibition above about 70%; inactive = the rest.

Assay [1] can be described thus: NCI Yeast Anticancer Drug Screen. Data for the rad50 strain (AID 155).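 Note: 0% = growth of vehicle-only cultures of the same strain.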 The following applies: S. cerevisiae rad50 strain growth inhibition, active compounds read high. The method, boiled down:
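Inhibition values express reduced yeast growth in compound-treated cultures relative to vehicle-treated controls.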

The nature of assay [2]: NCI Yeast Anticancer Drug Screen. Data for the mec2-1 strain (AID 157). The following applies: S. cerevisiae mec2-1 strain, active compounds read high. Put shortly: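 Using mec2-1 yeast: add compound, measure growth, express inhibition versus vehicle-treated cultures.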
Assay [3] is described as follows: NCI Yeast Anticancer Drug Screen. Data for the sgs1 mgt1 strain (AID 161).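 Note: 0% = growth of cultures given vehicle only.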 The following applies: S. cerevisiae sgs1 mgt1 strain, active compounds read high. Put shortly: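 This yeast growth screen uses a strain with defined DNA-repair lesions; compound-treated growth is compared with vehicle-treated growth.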
Assay [4] can be described thus: NCI Yeast Anticancer Drug Screen. Data for the cln2 rad14 strain (AID 165).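 Note: 0% = growth equal to vehicle treated cultures.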 The following applies: S. cerevisiae cln2 rad14 strain, active compounds read high. Put shortly: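 Yeast strain cln2 rad14, bearing defects in cell cycle control and DNA repair, serves as the test system; values reflect growth inhibition compared with vehicle.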
The nature of assay [5]: NCI Yeast Anticancer Drug Screen. Data for the bub3 strain (AID 167). The following applies: S. cerevisiae bub3 mutant strain, active compounds read high. Put shortly:
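Steps: expose the mutant yeast strain to compound; grow alongside vehicle-treated cultures; measure growth; express inhibition against the vehicle cultures.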

Assay [6] is described as follows: NCI Yeast Anticancer Drug Screen. Data for the mlh1 rad18 strain (AID 175). The following applies: S. cerevisiae mlh1 rad18 strain growth inhibition, active compounds read high. Put shortly: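 Steps: expose repair-defective yeast to compound; measure growth; express inhibition against vehicle-treated controls.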
Setting [7] is: at 5.0 µM (retest, dose inferred, filed as 0.5).
The mark [8] stands for this setting: at 50.0 µM (retest, dose inferred, filed as 5.0).

Take `[N-]=[N+]=Nc1c([N+](=O)[O-])c(Cl)nc2ccccc12`: the growth inhibition in assay [1] (setting [7]) is 27%; in assay [1] (setting [8]), 95% (active); in assay [1] (at 50.0 µM) it was 86% (active); in assay [2] (setting [7]), 22%; in assay [2] (setting [8]) it was 99% (active); in assay [2] (at 50.0 µM), 90.7% (active). Also, the growth inhibition is 34% in assay [3] (setting [7]); 99% (active) in assay [3] (setting [8]); 92% (active) in assay [3] (at 50.0 µM); 11% in assay [4] (setting [7]); 87% (active) in assay [4] (setting [8]); 90.5% (active) in assay [4] (at 50.0 µM). The growth inhibition in assay [5] (setting [7]) was 50%; in assay [5] (setting [8]), 99% (active); in assay [5] (at 50.0 µM), 90.6% (active); in assay [6] (setting [7]), 36%; in assay [6] (setting [8]) it was 98% (active); in assay [6] (at 50.0 µM), 88.2% (active).

For the compound `CN(NC(=O)c1cccs1)C1=NCCCN1`, the growth inhibition is 43% in assay [1] (setting [7]); 83% (active) in assay [1] (setting [8]); -18.2% in assay [1] (at 50.0 µM); 8% in assay [2] (setting [7]); 21% in assay [2] (setting [8]); -4.9% in assay [2] (at 50.0 µM). Also, the growth inhibition in assay [3] (setting [7]) is 65%; in assay [3] (setting [8]), 76% (active); in assay [3] (at 50.0 µM), -16.9%; in assay [4] (setting [7]), 6%; in assay [4] (setting [8]) it was 33%; in assay [4] (at 50.0 µM), 10.3%. Moreover, the growth inhibition is 18% in assay [5] (setting [7]); 22% in assay [5] (setting [8]); 4.8% in assay [5] (at 50.0 µM); 23% in assay [6] (setting [7]); 55% in assay [6] (setting [8]); -20.7% in assay [6] (at 50.0 µM).

For `OC(C(=Nc1ccccc1)c1ccccc1)c1ccccc1` (stereo not given), the growth inhibition in assay [1] (setting [7]) was 50%; in assay [1] (setting [8]), 96% (active); in assay [1] (at 50.0 µM) it was 98.7% (active); in assay [2] (setting [7]) it was 11%; in assay [2] (setting [8]), 99% (active); in assay [2] (at 50.0 µM) it was 98.6% (active). In addition, the growth inhibition was 1% in assay [3] (setting [7]); 98% (active) in assay [3] (setting [8]); 99.2% (active) in assay [3] (at 50.0 µM); -3% in assay [4] (setting [7]); 98% (active) in assay [4] (setting [8]); 98.8% (active) in assay [4] (at 50.0 µM). Moreover, the growth inhibition is 15% in assay [5] (setting [7]); 98% (active) in assay [5] (setting [8]); 97.8% (active) in assay [5] (at 50.0 µM); 39% in assay [6] (setting [7]); 99% (active) in assay [6] (setting [8]); 99.1% (active) in assay [6] (at 50.0 µM).

With `CCCCCC(/C=N/Nc1nc(C)cc(=O)[nH]1)=C\c1ccccc1`, the growth inhibition was 9% in assay [1] (setting [7]); 45% in assay [1] (setting [8]); 31.3% in assay [1] (at 50.0 µM); -1% in assay [2] (setting [7]); 50% in assay [2] (setting [8]); 30.8% in assay [2] (at 50.0 µM). Also, the growth inhibition in assay [3] (setting [7]) is 3%; in assay [3] (setting [8]) it was 81% (active); in assay [3] (at 50.0 µM), 29.9%; in assay [4] (setting [7]), 3%; in assay [4] (setting [8]), 39%; in assay [4] (at 50.0 µM) it was 44.1%. In addition, the growth inhibition is -1% in assay [5] (setting [7]); 83% (active) in assay [5] (setting [8]); 53% in assay [5] (at 50.0 µM); -8% in assay [6] (setting [7]); 37% in assay [6] (setting [8]); 70.5% (active) in assay [6] (at 50.0 µM).

Take `N#CCCN(C(=S)Nc1cccc(C(F)(F)F)c1)C1CCCCC1`: the growth inhibition in assay [1] (setting [7]) was -1%; in assay [1] (setting [8]), 69%; in assay [1] (at 50.0 µM), 75.3% (active); in assay [2] (setting [7]) it was 3%; in assay [2] (setting [8]), 87% (active); in assay [2] (at 50.0 µM) it was 75% (active). Further, the growth inhibition was -1% in assay [3] (setting [7]); 87% (active) in assay [3] (setting [8]); 82.4% (active) in assay [3] (at 50.0 µM); -1% in assay [4] (setting [7]); 46% in assay [4] (setting [8]); 41.1% in assay [4] (at 50.0 µM). For the same compound, the growth inhibition in assay [5] (setting [7]) is 1%; in assay [5] (setting [8]), 81% (active); in assay [5] (at 50.0 µM) it was 76.2% (active); in assay [6] (setting [7]), 1%; in assay [6] (setting [8]), 89% (active); in assay [6] (at 50.0 µM), 61.2%.

For `O=C1C2=C(C(=O)c3cnccc31)C1C=CC2CC1` (stereo not given), the growth inhibition in assay [1] (setting [7]) was 21%; in assay [1] (setting [8]), 71% (active); in assay [1] (at 50.0 µM) it was 49.1%; in assay [2] (setting [7]), 17%; in assay [2] (setting [8]), 69%; in assay [2] (at 50.0 µM), 31.2%. Besides, the growth inhibition in assay [3] (setting [7]) was 25%; in assay [3] (setting [8]) it was 78% (active); in assay [3] (at 50.0 µM) it was 10.2%; in assay [4] (setting [7]), 16%; in assay [4] (setting [8]) it was 40%; in assay [4] (at 50.0 µM), 15.8%. For the same compound, the growth inhibition is 27% in assay [5] (setting [7]); 88% (active) in assay [5] (setting [8]); 59.9% in assay [5] (at 50.0 µM); 40% in assay [6] (setting [7]); 94% (active) in assay [6] (setting [8]); 90.8% (active) in assay [6] (at 50.0 µM).

With `Cc1ccc(S)c(S)c1`, the growth inhibition is 65% in assay [1] (setting [7]); 53% in assay [1] (setting [8]); 63.4% in assay [1] (at 50.0 µM); 52% in assay [2] (setting [7]); 34% in assay [2] (setting [8]); 35.9% in assay [2] (at 50.0 µM). The growth inhibition in assay [3] (setting [7]) is 44%; in assay [3] (setting [8]), 28%; in assay [3] (at 50.0 µM), 39.3%; in assay [4] (setting [7]) it was 81% (active); in assay [4] (setting [8]), 93% (active); in assay [4] (at 50.0 µM), 77.7% (active). For the same compound, the growth inhibition in assay [5] (setting [7]) is 92% (active); in assay [5] (setting [8]), 93% (active); in assay [5] (at 50.0 µM), 64.6%; in assay [6] (setting [7]), 95% (active); in assay [6] (setting [8]), 93% (active); in assay [6] (at 50.0 µM), 41.5%.

Turning to `CCN(CC)CCNc1ccc2nnn3c4ccccc4c(=O)c1c23`, the growth inhibition in assay [1] (setting [7]) is -2%; in assay [1] (setting [8]), 63%; in assay [1] (at 50.0 µM) it was 30.8%; in assay [2] (setting [7]), -31%; in assay [2] (setting [8]), 21%; in assay [2] (at 50.0 µM), 17.7%. Besides, the growth inhibition was 0% in assay [3] (setting [7]); -4% in assay [3] (setting [8]); 9.3% in assay [3] (at 50.0 µM); -1% in assay [4] (setting [7]); 39% in assay [4] (setting [8]); 21.1% in assay [4] (at 50.0 µM). For the same compound, the growth inhibition in assay [5] (setting [7]) is -10%; in assay [5] (setting [8]), 19%; in assay [5] (at 50.0 µM), 10.2%; in assay [6] (setting [7]), -1%; in assay [6] (setting [8]), -3%; in assay [6] (at 50.0 µM) it was 81.2% (active).

`CCOC(=O)C(=O)C1CCCCC1=O` (stereo not given): the growth inhibition in assay [1] (setting [7]) was 9%; in assay [1] (setting [8]), 95% (active); in assay [1] (at 50.0 µM) it was 98.5% (active); in assay [2] (setting [7]), 6%; in assay [2] (setting [8]), 98% (active); in assay [2] (at 50.0 µM) it was 98.8% (active). For the same compound, the growth inhibition is 5% in assay [3] (setting [7]); 92% (active) in assay [3] (setting [8]); 98.8% (active) in assay [3] (at 50.0 µM); 21% in assay [4] (setting [7]); 98% (active) in assay [4] (setting [8]); 98.8% (active) in assay [4] (at 50.0 µM). Further, the growth inhibition in assay [5] (setting [7]) is 6%; in assay [5] (setting [8]), 98% (active); in assay [5] (at 50.0 µM), 97% (active); in assay [6] (setting [7]) it was 11%; in assay [6] (setting [8]), 98% (active); in assay [6] (at 50.0 µM), 98.8% (active).

Regarding `CCCCCCCC[N+](C)(C)Cc1ccc(C[N+](C)(C)CCCCCCCC)cc1`, the growth inhibition was 1% in assay [1] (setting [7]); 24% in assay [1] (setting [8]); 8.75% in assay [1] (at 50.0 µM); 15% in assay [2] (setting [7]); 26% in assay [2] (setting [8]); 7.5% in assay [2] (at 50.0 µM). Besides, the growth inhibition in assay [3] (setting [7]) was 3%; in assay [3] (setting [8]), 34%; in assay [3] (at 50.0 µM), 1.05%; in assay [4] (setting [7]), 0%; in assay [4] (setting [8]) it was 18%; in assay [4] (at 50.0 µM), 24.9%. Further, the growth inhibition in assay [5] (setting [7]) is 2%; in assay [5] (setting [8]), 16%; in assay [5] (at 50.0 µM), 8.35%; in assay [6] (setting [7]), 0%; in assay [6] (setting [8]) it was 33%; in assay [6] (at 50.0 µM), 86% (active).
